Laboratory results taken from PubChem BioAssay (EPA / NIEHS).
The source made the active and inactive calls. How the source made its calls: active means hit-call score of the fitted dose curve at least 0.9, where 1 is the maximum; inactive means score below 0.9.

experiment: APR_HepG2_StressKinase_24hr: Apredica 24-hour HepG2 Assay for Stress Kinase (AID 2282922); conditions: HepG2 stress kinase (phospho-c-Jun) imaging, actives raise or lower the signal
Summary of the method: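 HepG2 cells exposed 24 hr to compound at 0.39–200 uM (10 concentrations, duplicate), 0.5% v/v DMSO final. Fixed in 3.7% formaldehyde, permeabilized with Triton X-100, immunolabeled for phospho-c-Jun with Hoechst 33342; HCS fluorescence imaging, bidirectional fit versus DMSO.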

| Structure (SMILES) | outcome |
| --- | --- |
| Cc1cc(SC2=C(O)C[C@@](CCc3ccc(N)cc3)(C(C)C)OC2=O)c(C(C)(C)C)cc1CO | inactive |
| CCCCc1nc2cccnc2n1Cc1ccc(-c2ccccc2-c2nnn[nH]2)cc1 | inactive |
| OCC(CO)n1cnc(-c2ccc(F)cc2)c1-c1ccnc(Oc2ccccc2)n1 | inactive |
| c1ccc2occc2c1 | inactive |
| CCCCC(CC)COC(=O)CCCCCCCC(=O)OCC(CC)CCCC (stereo not given) | inactive |
| CC(C)(C)c1ccccc1 | inactive |
| COC(=O)CCC(=O)OC | inactive |
| CCCCC(CC)COP(=O)(OCC(CC)CCCC)OCC(CC)CCCC (stereo not given) | inactive |
| COC(=O)CCCC(=O)OC | inactive |
| O=C(O)c1[nH]n(-c2ccc(S(=O)(=O)O)cc2)c(=O)c1N=Nc1ccc(S(=O)(=O)O)cc1 | inactive |

experiment: APR_HepG2_p53Act_72hr: Apredica 72-hour HepG2 Assay for p53 Activation (AID 2282923); conditions: high-content imaging, actives raise or lower the signal;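 further: average cellular p53 protein immunofluorescence intensity in HepG2 cells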
Summary of the method: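 Cells were dosed for 72 hr with compounds at 0.39–200 uM in duplicate (final DMSO 0.5% v/v), then fixed in 3.7% formaldehyde, permeabilized with Triton X-100 and immunostained for p53 (Cy5) with Hoechst 33342 nuclear counterstain.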

| Structure (SMILES) | outcome | AC50 |
| --- | --- | --- |
| O=C1c2c(O)cccc2Cc2cccc(O)c21 | inactive | – |
| CCCCCCCC(=O)OC | inactive | – |
| CCc1cc(C2=C(C(=O)O)N(c3ccccc3C(F)(F)F)S(=O)(=O)c3ccccc32)cc2c1OCO2 | inactive | – |
| OCC(O)CO | inactive | – |
| S=c1[nH]c2ccccc2s1 | inactive | – |
| CCCCCCCCCC[N+](C)(C)[O-] | inactive | – |
| CN(C)CCCN1c2ccccc2Sc2ccc(Cl)cc21 | – | 100 µM (active) |
| COc1ccc(C(=O)Nc2nc3ccccc3c(NCc3ccccc3)c2C#N)cc1 | inactive | – |
| CO[C@@H]1COCC[C@@H]1N[C@@H]1CC[C@@](C(=O)N2CCc3ncc(C(F)(F)F)cc3C2)(C(C)C)C1 | inactive | – |
| CS(=O)(=O)c1ccc([C@@H](C[C@H]2CCC(=O)C2)C(=O)Nc2cnccn2)cc1Cl | inactive | – |
